Assay results taken from PubChem BioAssay (NCI).
About 83,000 compounds went through this panel and 20% of them were active in at least one assay; those are over-represented in the sample as a whole.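 Cells were grown in 96-well plates and exposed to the test compound at a single concentration for 48 hours; results are reported as percent growth, with values below 10 considered active.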 Calls of active or inactive are those of the source.

Assays:
Assay in all cases: NCI-60 one-dose screen, 48 h (100 = growth as untreated, 0 = no growth, -100 = all killed)
[1] = test system: NCI-H23 lung; conditions: 10 µM unless noted
[2] = test system: NCI-H226 lung; conditions: 10 µM unless noted
[3] = test system: HOP-62 NSCLC; conditions: 10 µM unless noted
[4] = test system: NCI-H460 lung; conditions: 10 µM unless noted
[5] = test system: NCI-H522 lung; conditions: 10 µM unless noted
[6] = test system: A549/ATCC NSCLC; conditions: 10 µM unless noted
[7] = test system: 786-0 renal; conditions: 10 µM unless noted
[8] = test system: COLO 205 colon; conditions: 10 µM unless noted
[9] = test system: DU-145 prostate; conditions: 10 µM unless noted
[10] = test system: K-562 leukemia; conditions: 10 µM unless noted
[11] = test system: MDA-MB-231 breast; conditions: 10 µM unless noted
[12] = test system: RXF 393 renal; conditions: 10 µM unless noted
[13] = test system: SF-268 CNS; conditions: 10 µM unless noted
[14] = test system: SF-295 CNS; conditions: 10 µM unless noted
[15] = test system: SF-539 CNS; conditions: 10 µM unless noted
[16] = test system: UACC-257 melanoma; conditions: 10 µM unless noted
[17] = test system: M14 melanoma; conditions: 10 µM unless noted
[18] = test system: NCI-H322M lung; conditions: 10 µM unless noted
[19] = test system: HOP-92 NSCLC; conditions: 10 µM
[20] = test system: MALME-3M melanoma; conditions: 10 µM unless noted

Measured: growth

NC(=O)c1cccc(C#CCNC[C@H]2C[C@@H](n3ccc4c(Cl)ncnc43)[C@H](O)[C@@H]2O)c1
inactive: [1] 99% | [2] 99.1% | [3] 106% | [4] 113% | [5] 97.3% | [6] 101% | [7] 101% | [8] 116% | [9] 108% | [10] 111% | [11] 101% | [12] 107% | [13] 102% | [14] 105% | [15] 98.9% | [16] 98.2% | [17] 104%

CCCCCCCn1cc2c(N[C@H](C)c3ccccc3)ncnc2n1
inactive: [2] 100% | [18] 101% | [3] 95.7% | [4] 104% | [19] 94% | [5] 99.6% | [6] 106% | [7] 105% | [8] 115% | [9] 98.1% | [10] 106% | [20] 94.2% | [11] 98.4% | [12] 97.1% | [13] 102% | [14] 94.5% | [15] 98.8% | [16] 110% | [17] 99.8%

C#CCC#CCN1CCC[C@H]1C(=O)NCC(=O)OC
inactive: [1] 96.7% | [2] 104% | [4] 112% | [5] 100% | [6] 97.6% | [7] 101% | [8] 114% | [9] 105% | [10] 98.1% | [11] 106% | [12] 105% | [13] 108% | [14] 107% | [15] 105% | [16] 93.7% | [17] 107%

COC(=O)c1ccc(NC2=C/C(=N/S(=O)(=O)c3ccc(C(=O)O)cc3)c3ccccc3C2=O)cc1
active: [7] 9.38% | [9] 7.85% | [10] 0.527% | [20] -89.3% | [11] -21.6% | [12] -14.6% | [15] -83.1% | [16] -6.94%
inactive: [2] 32.7% | [18] 107% | [3] 88.2% | [4] 96.3% | [19] 23.3% | [5] 81.7% | [6] 98.7% | [8] 115% | [13] 37.7% | [14] 91.5% | [17] 67.4%

COc1cccc(N2CCN(c3ncnc4c3[nH]c3ccc(F)cc34)C[C@H]2C)c1
inactive: [2] 33.5% | [18] 89.6% | [3] 56.6% | [4] 66.3% | [19] 53.3% | [5] 33.1% | [6] 61% | [7] 71.4% | [8] 61.4% | [9] 81.5% | [10] 26.6% | [20] 48.2% | [11] 64.3% | [12] 88% | [13] 84.5% | [14] 31.8% | [15] 69.6% | [16] 15.4%

O=C(CSc1nc2ccccc2c(=O)n1-c1ccccc1)Nc1ccc(-c2nc3ccc([N+](=O)[O-])cc3[nH]2)cc1
inactive: [2] 82% | [18] 97.8% | [3] 99.1% | [4] 63.5% | [19] 99.1% | [5] 75.2% | [6] 93.4% | [7] 95.2% | [8] 110% | [9] 84.2% | [10] 42.7% | [20] 71.1% | [11] 76.8% | [12] 64.5% | [13] 76.2% | [14] 103% | [15] 78.2% | [16] 95.8% | [17] 93.3%

CC(C)C[C@@H]1N[C@@]2(C(=O)Nc3ccccc32)[C@@H](c2ccc(F)cc2)[C@@H]1C(=O)c1ccc(O)cc1
inactive: [2] 92.7% | [18] 99.1% | [3] 88.9% | [4] 101% | [19] 74.3% | [5] 79.6% | [6] 85.1% | [7] 93.2% | [8] 110% | [9] 102% | [10] 89.7% | [20] 84.3% | [11] 82.4% | [13] 88.7% | [14] 100% | [15] 93.3% | [16] 112%

N#Cc1cnc2ccc(-c3cnc4[nH]ncc4c3)cc2c1N1CCc2cc(F)c(Cl)cc21
inactive: [18] 15.3% | [7] 11% | [8] 12% | [10] 16.6% | [11] 10.9% | [16] 36%
active: [2] -0.212% | [3] 3.97% | [4] 3.18% | [19] -7.43% | [5] 1.37% | [6] 9.1% | [9] 7.85% | [20] 0.688% | [13] 8.85% | [14] -18.8% | [15] -27.1%

COc1ccc2c(c1)c(CC(=O)[Se]CC#N)c(C)n2C(=O)c1ccc(Cl)cc1
inactive: [2] 29.6% | [3] 14.1% | [4] 14.5% | [19] 26.3% | [7] 47.3% | [10] 14.5% | [13] 35.6%
active: [18] -1.05% | [5] -51.3% | [6] -9.27% | [8] -24.8% | [9] -37.1% | [20] 6.79% | [11] 9.39% | [14] -11.7% | [15] 9.61% | [16] -10%

CC(=O)c1cc(C(=O)c2ccc(Br)cc2)n2cc(C)cc(C)c12
inactive: [2] 86.4% | [18] 100% | [3] 85.6% | [4] 88.7% | [19] 99% | [5] 85.3% | [6] 97.1% | [7] 89.4% | [8] 97.7% | [9] 94.8% | [10] 93.1% | [20] 111% | [11] 90% | [13] 89.7% | [14] 96% | [15] 88.4% | [16] 105%

C=CCOc1cccc(/C=C2\SC(=S)N(C3CC(=O)N(c4ccc(Br)cc4)C3=O)C2=O)c1 (stereo not given)
inactive: [2] 101% | [18] 102% | [3] 100% | [4] 104% | [19] 107% | [5] 101% | [6] 105% | [7] 104% | [8] 126% | [9] 109% | [10] 88.1% | [20] 100% | [11] 96.3% | [12] 132% | [13] 103% | [14] 97.8% | [15] 101% | [16] 108% | [17] 106%

Cc1cc(C(NC(=O)CCCCCNc2cccc3c2C(=O)N(C2CCC(=O)NC2=O)C3=O)c2ccc3c(c2)OC(F)(F)O3)c(O)c2ncccc12 (stereo not given)
active: [19] 4.13%
inactive: [2] 72.8% | [18] 71.1% | [3] 51.1% | [4] 14.7% | [5] 72.1% | [6] 66.7% | [7] 79.2% | [8] 111% | [9] 51.9% | [10] 30.2% | [20] 84.5% | [11] 55.2% | [12] 86.4% | [13] 47.8% | [14] 48.2% | [15] 56.3% | [16] 98.5% | [17] 70.2%

CN1CCN(Cc2ccc(NC(=O)c3cncc(C#Cc4cnc5ccc(N6CCN(C)CC6)nn45)c3)cc2C(F)(F)F)CC1
inactive: [2] 28% | [18] 35.5% | [3] 28.8% | [5] 82.1% | [8] 38.9% | [20] 68.3% | [16] 101%
active: [4] -82.4% | [19] -16.1% | [6] -71.4% | [7] -84.6% | [9] -94.2% | [10] -59% | [11] -66.7% | [12] -89.9% | [13] -50.7% | [14] -78.4% | [15] -98% | [17] -45.8%

O=c1[nH]c(Sc2sc3ccc(Cl)cc3c2CBr)nc(=S)[nH]1
inactive: [2] 55.1% | [18] 39.7% | [3] 28.2% | [4] 21.5% | [5] 13% | [7] 51% | [8] 108% | [9] 33.9% | [10] 12% | [20] 27.4% | [11] 35.9% | [13] 48.9% | [14] 23% | [15] 32.1% | [16] 44.1% | [17] 27.6%
active: [19] 1.66% | [12] 9.12%

CCOC(=O)C1=NNC(c2ccc(Cl)cc2)C1C(=O)N1C(=S)NC(=O)C1CC(C)C (stereo not given)
inactive: [2] 92% | [18] 94.7% | [3] 92.8% | [4] 105% | [19] 90.2% | [5] 88.4% | [6] 110% | [7] 108% | [8] 109% | [9] 107% | [10] 98.4% | [20] 104% | [11] 86.2% | [13] 98.3% | [14] 106% | [15] 104% | [16] 116%

Cn1cc(-c2cc(N)n3nc(-c4cn(C)c5ccccc45)cc3n2)c2ccccc21
inactive: [2] 113% | [18] 98.5% | [3] 108% | [4] 93.3% | [19] 88.8% | [5] 109% | [6] 75.8% | [7] 63.7% | [8] 123% | [9] 88.1% | [20] 84% | [11] 76.4% | [12] 95.6% | [13] 100% | [14] 95.9% | [15] 84.1% | [16] 107% | [17] 32.1%
active: [10] 7.81%

CS(=O)(=O)c1ccc(-n2cc(/C=N/O)c(-c3ccccc3)n2)cc1
inactive: [2] 77.1% | [18] 81.7% | [3] 89.5% | [4] 93.9% | [19] 87.9% | [5] 70.3% | [6] 77.2% | [7] 79.1% | [8] 101% | [9] 83.9% | [10] 64.5% | [20] 97.2% | [11] 72.4% | [12] 78.6% | [13] 70.9% | [14] 87.3% | [15] 71.1% | [16] 90.1%
